# Measured values reported in PubChem BioAssay (NCI).
# Where “and” joins values, the source holds several entries; their conditions need not be identical. Equal entries are not always repeated. About 83,000 compounds went through this panel and 20% of them were active in at least one assay; those are over-represented in the sample as a whole.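 Cells were grown in 96-well plates and exposed to the test compound at a single concentration for 48 hours; results are reported as percent growth, with values below 10 considered active.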 Calls of active or inactive are those of the source.
# Test system: CCRF-CEM leukemia
# Assay: NCI-60 one-dose screen, 48 h (100 = growth as untreated, 0 = no growth, -100 = all killed)
# Conditions: 10 µM unless noted
row,Compound,growth
1,CCCCCCCCCCCCCCCCCC(=O)Nc1ccc(OC)cc1,86.4% (inactive)
2,CCN1C(=O)N(CC)C2NNC(Sc3c(C(=O)O)c4ccccc4n(CCC(C)C)c3=O)=NC21 (stereo unspecified),7.16% (active)
3,COc1ccc(/C=C/c2nc3ccccc3n3c(-c4cccc([N+](=O)[O-])c4)nnc23)cc1,-14.9% (active)
4,COc1ccc(NC(=O)N/N=C/c2c[nH]c3ccccc23)cc1,21% (inactive)
5,CCC(=O)c1cc(C(=O)OC)c2ccc3c4ccccc4ccc3n12,97.8% (inactive)
6,Cc1oc(-c2ccccc2)nc1CN[C@@H]1C[C@@H]2C[C@H]([C@H]1C)C2(C)C,23.7% (inactive)

# Test system: MOLT-4 leukemia
# Assay: as above
# Conditions: 10 µM unless noted
row,Compound,growth
1,C=CC(=O)N1CCN(c2ccc3nc4c(nc3c2C(F)(F)F)C(=O)c2ncccc2C4=O)CC1,-37.8% (active)
2,O=C(N/N=C/c1ccc(-c2cccc([N+](=O)[O-])c2)s1)c1[nH]c2ccc(Br)cc2c1-c1ccccc1,69.3% (inactive)
3,CCCCNc1ccc2c3c(cccc13)C(=O)N(NCC(O)COc1ccc3c(C)cc(=O)oc3c1)C2=O (stereo unspecified),77.7% (inactive)
4,CC(=O)Nc1cccc(-n2c(COc3ccc(Br)cc3)nc3ccccc32)c1,84.6% (inactive) and 101% (inactive)
5,CC(=O)c1c2c(c3ccc4c5ccccc5ccc4n13)C(=O)c1ccccc1C2=O,90.6% (inactive)
6,CC1=NN(C2=NC(=O)C(CC(=O)Nc3ccccc3C(F)(F)F)S2)C(c2ccc(N(C)C)cc2)C1 (stereo unspecified),28.4% (inactive)
7,Cc1ccc(C2CC(c3ccc(NC(=O)Nc4ccccc4)cc3)=NN2c2ccc(S(C)(=O)=O)cc2)cc1 (stereo unspecified),20.3% (inactive)
8,O=C(CSc1nc2sc3c(c2c(=O)n1-c1ccc(Cl)cc1)CCCC3)N/N=C/C=C/c1ccccc1,-24.4% (active)
9,O=C(COc1ccc(/C=C2/C(=O)Nc3ccc(Cl)cc32)cc1)Nc1ccc(Br)cc1,-46.5% (active)
10,CC(C)(C)OC(=O)N1CCC2(CC1)Oc1ccccc1[C@H]1CC(c3ccc(Br)cc3)=NN12,47% (inactive)
11,N#Cc1c(-c2ccc(F)cc2)nc(SCc2ccc(F)cc2)nc1N1CCNCC1,7.79% (active)
12,Cc1ccc(/C=C/C(=O)c2ccc(S(=O)(=O)NCCNc3nc(N(C)C)nc(N4CCOCC4)n3)cc2)cc1,13.5% (inactive)
13,ClC(Cn1ncc2c(Nc3cccc(Br)c3)nc(SCCN3CCOCC3)nc21)c1ccc(Br)cc1 (stereo unspecified),-34.3% (active)
14,COc1ccc(N=Nc2c(N)nn3c(N)c(C#N)c(-c4ccccc4)nc23)cc1,72.8% (inactive)
15,Cc1cccc(-c2ccccc2Oc2ccc3nnc(Cl)n3n2)c1,103% (inactive)
16,CCN1CCN(Cc2ccc(C(=O)Nc3cccc(Nc4ccc5c(OC)cccc5n4)c3)cc2C(F)(F)F)CC1,-45.4% (active)
17,N#CCc1nnc(NC(=O)c2ccc(-n3c(=O)[nH]c4ccccc4c3=O)cc2)s1,103% (inactive)
18,COc1cc(NC(=O)CSc2nnc(-c3ccc(-c4nc5ccc(Cl)cc5[nH]4)cc3)o2)cc(OC)c1OC,34.2% (inactive)
19,c1n[nH]cc1-c1nc2ccc3cn[nH]c3c2c2c1CCCC2,92.7% (inactive)
20,Cc1ccccc1NC(=O)c1cccc(NC(=O)CCl)c1,29.7% (inactive)
21,COc1ccc(-c2cc(-c3cc(OC)c(OC)c(OC)c3)[nH]c(=O)c2C#N)cc1,80.1% (inactive)
22,O=C(CSc1nc2c(c(=O)[nH]1)CCCC2)Nc1ccccc1C(=O)O,99.3% (inactive)
23,N/C(=N\c1nc2ccccc2s1)NC(=O)Nc1ccccc1[N+](=O)[O-],15.2% (inactive)
24,FC(F)(F)c1cc2c(Cl)ncnc2n1CCN1CCOCC1,20.2% (inactive)
25,O=C(NNC(=O)c1ccc(OCc2nc3ccc(Cl)cc3[nH]2)cc1)Nc1ccc(Cl)c(Cl)c1,94% (inactive)
26,Clc1ccc(-c2nc3c4c(-c5ccccc5)c(-c5ccccc5)n(Cc5ccccc5)c4ncn3n2)cc1,-5.99% (active)
27,COc1c(B(O)O)cc(F)cc1-c1nc2c(F)cc3[nH]ncc3c2c2c1CCCC2,17% (inactive)
28,C/C(=N\Nc1ccc(C(=O)O)cc1)c1cnn(-c2cc(=O)[nH]c3ccc(C)cc23)c1C,97.8% (inactive)
29,O=C1Nc2cc(-c3ccc(NS(=O)(=O)c4ccc([N+](=O)[O-])cc4)cc3)ccc2/C1=C/c1ccc[nH]1,15.8% (inactive)
30,COc1ccc(NC(=O)CSc2nnc(-c3ccc(-c4nc5ccc(Cl)cc5[nH]4)cc3)o2)cc1,37.5% (inactive)
